Pf growth 96h: inhibits malaria parasite growth, 96 h. P. falciparum luciferase reporter growth, 96 h. Potency, µM (series often up to 28.7 µM), actives largely listed as inhibitors. 6.9% of 320,000 active. AID 504834
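Parasite growth measured via integrated firefly luciferase reporter in P. falciparum. Infected erythrocytes at 2% hematocrit, 0.05% parasitemia final were treated 96 hours at 37 C under 5% CO2, and luminescence was read.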
AmpC inh no detg: AmpC beta-lactamase inhibition without detergent; P00811; AmpC nitrocefin hydrolysis, absorbance 480 nm, 0.0001% Triton; Potency, µM (doses to about 57.1 µM), hits mostly inhibitors; 0.52% of 330,000 active; AID 485341; note: nearly all actives have a fitted effect of over 20% in size
Target sequence (P00811 whole entry, looked up): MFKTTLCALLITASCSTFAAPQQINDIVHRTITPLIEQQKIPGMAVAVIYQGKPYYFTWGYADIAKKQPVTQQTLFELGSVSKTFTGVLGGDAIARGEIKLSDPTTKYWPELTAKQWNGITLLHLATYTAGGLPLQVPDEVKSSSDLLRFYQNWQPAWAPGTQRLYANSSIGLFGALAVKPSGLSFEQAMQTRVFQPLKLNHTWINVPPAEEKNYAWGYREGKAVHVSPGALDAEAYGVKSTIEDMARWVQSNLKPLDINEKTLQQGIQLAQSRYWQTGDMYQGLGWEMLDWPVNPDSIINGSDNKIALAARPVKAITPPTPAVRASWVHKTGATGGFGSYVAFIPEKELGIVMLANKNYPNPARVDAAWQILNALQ
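AmpC (5.3 nM in the dispensed reagent) in 20 mM phosphate pH 7.0 with 0.01% (detergent screen) or 0.0001% Triton X-100 was preincubated with compounds for 15 min at room temperature. Nitrocefin was then added from an 800 uM solution, and hydrolysis was followed at 480 nm.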
AMA1 RON2 block: inhibitors of Plasmodium falciparum AMA1-RON2 interaction; AID 720542; Potency, µM (series often up to 58.2 µM), most hits filed as inhibitors; AlphaScreen AMA1-biotinylated RON2 peptide binding; 0.2% of 360,000 active; note: nearly all actives have a fitted effect of over 45% in size
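AMA1 (3D7) with his tag at 25 nM final met compounds first, then biotinylated RON2 peptide at 25 nM; detection used donor plus acceptor beads, 10 µg/mL apiece, read by AlphaScreen after 30 min at room temperature.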
Pf growth 48h: P. falciparum growth inhibition at 48 hours (one generation); P. falciparum luciferase growth in erythrocytes, 48 h; Potency, µM (doses to about 28.7 µM), most hits filed as inhibitors; 5.9% of 310,000 active; AID 504832
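Luciferase-expressing parasites in RBCs, 2% Hct / 0.1% parasitemia final; RPMI 1640 + 0.5% Albumax; 37 C, 5% CO2, one generation; luminescence read-out, lower signal = inhibition.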
HCV inhibitor: inhibitors of hepatitis C virus infection; Huh7.5.1 HCVcc-Cre infection, luciferase reporter, 44 h; Potency, µM (titrated, usually from 41.8 µM), hits mostly inhibitors; 3.4% of 340,000 active; AID 651820
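Reporter virus HCVcc-Cre (~0.5 moi) infects cells exposed to compound; seeding density 1,000 cells/well with 4 h settling beforehand. Luminescence, 15 sec read, taken 44 h post-infection following a 15 min RT substrate incubation.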
AmpC inh detg: inhibitors of E. coli AmpC beta-lactamase with detergent. P00811. AmpC hydrolysis of nitrocefin, absorbance 480 nm, 0.01% Triton. 0.041% of 370,000 active. Potency, µM (highest dose often 114 µM), hits mostly inhibitors; note: nearly all actives have a fitted effect of over 25% in size
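20 mM phosphate pH 7.0 + 0.01% (detergent screen) or 0.0001% Triton X-100; 5.3 nM AmpC reagent; cpd preinc 15 min RT; nitrocefin (800 uM stock) to start; A480 q20 s × 4 min; Activity was normalised to no-enzyme and no-compound control wells.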
Numbers stand for hits; i = inactive; ? = inconclusive; nt = no result shown; [ ] = dose if it differs, or a comment. An excerpt weighted towards active compounds, which were near 11% of everything screened. Calls come from the whole dose curve; as a rule, active = well fitted curve in the direction sought with a large enough effect; inconclusive = small, poorly fitted or top-dose-only effect, or another doubt; inactive = no such curve, though single readings can be large; an effect the other way counts as inactive or inconclusive.

SMILES	Pf growth 96h	AmpC inh no detg	AMA1 RON2 block	Pf growth 48h	HCV inhibitor	AmpC inh detg
CCOc1ccc(-c2cc(C(=O)NCCCn3ccnc3)c3cc(Br)ccc3n2)cc1	?	i	i	1.7µM	10µM	i
CCOc1ccc(S(=O)(=O)N2CCC(C(=O)NCc3ccco3)CC2)cc1C	1.85µM	i	i	?	i	i
CC(=O)Nc1ccc(NC(=S)NC(=O)/C=C/c2ccco2)cc1	?	i	i	i	i	i
CCC(C)(C)NC(=O)C(c1ccc(C)cc1)N(Cc1ccco1)C(=O)Cn1nnc2ccccc21 (centres undefined)	i	i	i	?	i	i
O=C(NCc1cccc(Cl)c1)C1CCCN(c2nn3cc(-c4ccc(F)cc4)nc3s2)C1 (centres undefined)	nt	nt	nt	nt	nt	i
CCCCCCn1c(-c2ccco2)nc2oc3cc(OC)ccc3c(=O)c2c1=O	?	i	i	5.2µM	?	i
Cc1cc(C(F)F)n2nc(C(=O)Nc3ccc(F)c(Cl)c3)nc2n1	nt	nt	nt	nt	nt	i
C=C1C(=O)O[C@@H]2[C@H]3O[C@]3(C)CC/C=C(\C)CC[C@@H]12	nt	nt	i	nt	i	nt
Cc1cccc(NC(=O)c2ccc(Cl)c(S(=O)(=O)N3CCCC3)c2)n1	7.4µM	i	i	?	i	i
CCn1c(=O)c2cc(C(=O)Nc3cc(F)ccc3F)sc2c2ccccc21	nt	nt	nt	nt	nt	i
CCOc1ccc(S(=O)(=O)N2CCN(C(=S)NC3CC3)CC2)cc1	?	i	i	4.1µM	i	i
O=C(COC(=O)c1cn(-c2ccccc2)nc1-c1ccc(F)cc1)Nc1ncc(Cl)cc1Cl	i	i	i	i	?	i
O=C(COc1ccccc1[N+](=O)[O-])N(Cc1ccco1)c1ccccn1	nt	nt	nt	nt	nt	i
COc1ccc(C(CCN2CCN(c3ccccc3)CC2)c2c(OC)cc(OC)c3c(-c4ccccc4)cc(=O)oc23)cc1 (centres undefined)	4.7µM	i	?	3.3µM	i	i
COc1ccccc1/C=C(/NC(=O)c1ccc(Cl)cc1Cl)C(=O)O	8.3µM	i	i	i	i	i
Cc1cc(C)c(C)c(S(=O)(=O)N2CCN(C(=O)c3cc(=O)[nH]c4ccccc34)CC2)c1C	?	i	i	?	?	i
CCOc1ccccc1N1Cc2ccccc2C1	nt	i	i	7.38µM	i	i
CCCCn1c(=O)c2oc3ccccc3c2n(CC(=O)Nc2cccc(Cl)c2C)c1=O	nt	nt	nt	nt	nt	i
O=C(C1=C[C@@H](c2csc3ccccc23)C[C@@H](OCCCCO)O1)N1CCN(Cc2ccc3c(c2)OCO3)CC1	12µM	i	i	?	?	i
O=C(Nc1cccnc1)c1ccc(-c2cc(Cl)ccc2Cl)o1	i	i	i	?	11.2µM	i
O=C(Nc1ncccc1O)c1ccc2c(c1)OCCO2	?	i	i	?	i	?
c1ccc(N2CCN(Cc3ccnc4ccccc34)CC2)cc1	i	i	?	i	28.2µM	i
CCCCN(CCCC)C(=O)c1cc2c(=O)n3ccccc3nc2s1	nt	nt	nt	nt	nt	i
COc1ccc2[nH]c3c(C)c4ccncc4c(C)c3c2c1	0.37µM	i	i	0.37µM	2.2µM	i
COc1cc(OC)c2c(C)cc(=O)oc2c1C(CCN1CCOCC1)c1ccc(N(C)C)cc1 (centres undefined)	?	i	i	10µM	?	i
SMILES	Pf growth 96h	AmpC inh no detg	AMA1 RON2 block	Pf growth 48h	HCV inhibitor	AmpC inh detg
Cc1ccc(OCC(=O)Nc2ccccc2C(=O)OCc2cc(=O)n3c(C)csc3n2)cc1	nt	nt	nt	nt	nt	i
COc1cc(C(CC(=O)Nc2cccc(C(C)=O)c2)N2Cc3ccccc3C2=O)cc(OC)c1OC (centres undefined)	nt	nt	nt	nt	nt	i
CC(C)=CCC/C(C)=C/Cc1c(O)ccc(C(=O)/C=C/c2ccc(O)cc2)c1O	8.3µM	i	i	?	25µM	i
Cc1ccc(-c2csc(N(CCCN3CCOCC3)C(=O)c3ccco3)n2)cc1	i	i	i	?	11µM	i
Cc1nnc2ccc(-c3cccc(NS(=O)(=O)c4ccccc4Cl)c3)nn12	?	i	i	12µM	i	i
Cc1ccc(S(=O)(=O)c2nc(-c3ccccc3F)oc2NCc2ccccc2)cc1	nt	nt	nt	nt	nt	i
Cn1c(CN2CCOCC2)nc2cc(NC(=O)c3ccccc3[N+](=O)[O-])ccc21	nt	nt	nt	nt	nt	i

From PubChem
